# Bioassay records as filed in PubChem BioAssay.
# TrxR1 substrate: substrates of rat thioredoxin reductase 1; O89049; purified TrxR1 substrate turnover, NADPH consumption readout; Potency, µM (highest dose often 114 µM); actives 0.01% (n = 390,000); AID 588456; further: nearly all actives have a fitted effect of over 50% in size
# Target sequence (O89049 whole entry, looked up): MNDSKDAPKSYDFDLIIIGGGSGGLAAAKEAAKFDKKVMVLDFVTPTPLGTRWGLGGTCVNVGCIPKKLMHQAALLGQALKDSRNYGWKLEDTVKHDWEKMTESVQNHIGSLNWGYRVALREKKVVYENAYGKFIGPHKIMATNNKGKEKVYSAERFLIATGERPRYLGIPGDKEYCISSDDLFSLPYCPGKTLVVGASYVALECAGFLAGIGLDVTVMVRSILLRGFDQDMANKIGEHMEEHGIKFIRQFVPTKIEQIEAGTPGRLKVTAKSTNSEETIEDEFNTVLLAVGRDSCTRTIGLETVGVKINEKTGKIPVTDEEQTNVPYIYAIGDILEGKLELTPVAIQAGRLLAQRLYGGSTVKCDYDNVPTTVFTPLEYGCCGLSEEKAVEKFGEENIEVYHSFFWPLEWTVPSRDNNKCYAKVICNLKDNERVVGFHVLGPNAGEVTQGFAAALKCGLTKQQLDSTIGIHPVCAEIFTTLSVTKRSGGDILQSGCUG
#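 Rat TrxR1, dispensed at 90 nM, was prereduced with 400 uM NADPH (final) for 5 min at ~22 deg C, then incubated with compound 15 min before 400 uM selenite. A first-read NADPH fluorescence drop versus no-compound background flagged substrates.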
# rTrxR1 inhibitor: rat TrxR1 inhibition; AID 588453; recombinant rTrxR1, NADPH fluorescence consumption, selenite substrate; O89049; actives 1% (n = 390,000); Potency, µM (doses to about 114 µM), actives largely listed as inhibitors; further: nearly all actives have a fitted effect of over 65% in size
#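 Rat TrxR1 (90 nM in the dispensed reagent) was pre-reduced with 400 uM NADPH for 5 min at room temperature, then incubated with compound for 15 min. After 400 uM selenite was added, NADPH fluorescence (Ex 340/Em 450 nm) was followed for 8 min.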
# Nrf2 block: blocks Nrf2 signaling | A549 ARE-Fluc reporter, luciferase luminescence, 18-24 h | Potency, µM (doses to about 46 µM), most hits filed as inhibitors | actives 2.1% (n = 360,000) | AID 504444; further: nearly all actives have a fitted effect of over 60% in size
#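 Nrf2 function is reported as luminescence of an ARE-controlled luciferase in A549 cells. Compounds were tested at several concentrations, and a CellTiter-Fluor read on the same wells flagged cytotoxicity.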
# Nrf2 ARE act: activators of Nrf2 (ARE) signaling | AREc32 ARE-luciferase reporter (MCF7-derived line), luminescence, 24 h | Potency, µM (titrated, usually from 46.1 µM), usual class: activators | actives 0.31% (n = 410,000); further: nearly all actives have a fitted effect of over 65% in size
#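 ARE activation measured as luciferase luminescence (Steady-Glo, 30 min RT) in AREc32_Fluc cells after 24 hr compound exposure at 37 deg C, 5% CO2; cells seeded overnight at 1000/well in OPTI-MEM, 5% FBS.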
# GALK inh: inhibitors of human galactokinase; P51570; Purified GALK, Kinase-Glo residual ATP luminescence; Potency, µM (doses to about 57.5 µM), usual class: inhibitors; actives 0.007% (n = 270,000)
#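 The enzyme phosphorylates galactose (100 uM) using ATP (35 uM); inhibition is detected as higher residual ATP, quantified by bioluminescence after 1 h reaction at room temperature, pH 8.0.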
# A549 tox: counter-screen for Nrf2 inhibitors: cytotoxicity in A549 cells | A549 ARE-Fluc cells, CellTiter-Fluor viability, 18-24 h | Potency, µM (series often up to 46 µM), most hits filed as inhibitors | actives 0.16% (n = 390,000)
#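 A549 ARE_Fluc cells in 5% FBS OPTI-MEM were exposed to compounds in concentration-response for 18-24 h at 37 deg C. Viability was read by CellTiter-Fluor fluorescence (Ex 405/Em 525) after 30 min, before the luciferase read.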
# Numbers stand for hits; i = inactive; ? = inconclusive; nt = no result shown; [ ] = another dose, or the depositor's remark. This is a sample that favours compounds with a hit; in the whole collection about 3% have one here. The call rests on the fitted dose curve; in most records, active means well fitted curve in the direction sought with a large enough effect; inconclusive means small, poorly fitted or top-dose-only effect, or another doubt; inactive means no such curve, though single readings can be large; an effect the other way counts as inactive or inconclusive.
SMILES,TrxR1 substrate,rTrxR1 inhibitor,Nrf2 block,Nrf2 ARE act,GALK inh,A549 tox
CC1CCCN(C(=O)c2ccc3c(=O)n(Cc4ccc5c(c4)OCO5)c(=S)[nH]c3c2)C1 (centres undefined),i,i,26µM,i,i,i
COC(=O)/C=C/c1ccsc1NC(C)=O,i,i,i,13µM,nt,i
N#Cc1c(C(F)(F)F)cc(-c2cccs2)nc1SCc1cccnc1,i,i,13µM,i,i,?
COc1ccc(Cl)cc1C(=O)NCc1nc(-c2cccc(C)c2)no1,i,i,?,i,nt,i
Cc1cc2c(cc(C(=O)OCC(=O)NCc3ccco3)n2C)s1,i,i,i,i,i,i
Cc1cc(Br)ccc1NC(=O)CCS(=O)(=O)c1cccc2nsnc12,i[2.29 µM],?,i[9.27 µM],i,nt,i
COc1ccc(/C=C2\SC(=S)N(CCC(=O)NCCCN3CCOCC3)C2=O)cc1,i[0.0914 µM],i,?,i,i,11.6µM
Cc1nn(C)cc1CNC(=O)/C=C/c1cnn(C)c1,i,i,i,i,i,i
O=C(O)CCN1CC2([N+](=O)[O-])C=CC(=O)C([N+](=O)[O-])(C1)C2CC(=O)c1ccccc1 (centres undefined),i,14µM,i,i,i,i
O=C(NCCC1=CCCCC1)c1ccc(F)c(S(=O)(=O)N2CCOCC2)c1,i,i,i,i,i,i
COC(=O)c1sc2cccc(F)c2c1S(=O)(=O)NCc1ccccc1Cl,i,i,i,13µM,nt,i
CC1(C)CC(=O)C2=C(C1)OC(N)=C(C#N)C21CCC2(CC1)OCCO2,i,8.91µM,i,i,i,i
CSc1cc2c(s1)c1cnn(Cc3cccc(O)c3)c(=O)c1n2C,nt,nt,?,nt,nt,i
O=C(O)c1ccc(/C=C2\SC(=S)N(Nc3ccccc3)C2=O)cc1,i,50µM,i,i,i,i
COc1ccc(CCN2C(=O)c3[nH]nc(-c4ccccc4O)c3C2c2ccc(OC)c(OC)c2)cc1 (centres undefined),i,i,i,i,nt,i
O=S(=O)(NCCc1csc2nc(-c3ccccc3)nn12)c1cc(F)ccc1F,i,i,nt,i,nt,i
COc1ccc(CC(=O)Nc2ccc3nc(Nc4cccc(Cl)c4)cc(C)c3c2)cc1,i,i,26µM,i,nt,?
Cn1c(NCC2CCCCC2)nc2cc(-c3ccsc3)sc2c1=O,nt,nt,nt,2µM,nt,nt
CCCCCCCCCn1c2c(c(=N)c3c1CCC3)CCC2,i,i,?,i,i,i
CN(CCc1ccccc1)C(=O)c1ccc(NC(=O)Cc2ccc(NC(=O)C3CCN(C(=O)CCc4ccccc4)CC3)cc2)cc1,i,i,9.2µM,i,nt,i
CCN(CC)c1ccc(C2Nc3cccc4cccc(c34)N2)cc1,i,i,i,i,i,i
CCC(C)Oc1ccc(C(=O)Nc2ccc(CN3CCOCC3)cc2)cc1 (centres undefined),i,i,23.1µM,i,i,i
N#Cc1cccc(NC(=O)CSc2ccc3c4c(cccc24)C(=O)c2ccccc2-3)c1,i,i,?,?,i,25.9µM
COc1ccc(C(C)=O)cc1COC(=O)CCNS(=O)(=O)c1ccc(C)cc1,i,?,i,i,nt,i
Cc1cccc(-c2[nH]c(C(C)(C)C)nc2-c2ccc3nccnc3c2)n1,i,i,nt,nt,nt,nt
SMILES,TrxR1 substrate,rTrxR1 inhibitor,Nrf2 block,Nrf2 ARE act,GALK inh,A549 tox
O=S(=O)(c1ccccc1)n1nc(-c2ccco2)nc1NCc1ccccc1,i,i,i,i,nt,i
O=C(c1ccc(-c2ccc([N+](=O)[O-])cc2)o1)N1CCCCC1,i,?,?,i,i,i
CCc1sc(Nc2cccc(C)c2)nc1-c1cc2cccc(OC)c2oc1=O,i,i,nt,i,nt,i
COc1ccc2oc3cc(C)[n+]([O-])c(-c4ccc(Br)cc4)c3c2c1,i,i,23µM,i,i,?
CN(C)S(=O)(=O)c1ccc2[nH]cc(/C=C/c3nc4ccccc4c(=O)n3-c3ccccc3)c2c1,i,i,10.3µM,i,i,i[1.84 µM]
O=C(Nc1nc(-c2ccncc2)cs1)c1ccco1,i,i,i,?,i,i
COc1ccc(/C=C2\CCc3ccccc3C2=O)cc1Cn1cccn1,i,i,2.3µM,i,i,i
